Measured values published in PubChem BioAssay.
Active and inactive are the calls of the source. How the calls were made is not given here.

system: Aerobactin synthetase IucA (Klebsiella pneumoniae hvKP1); assay: Biochemical IucA enzyme inhibition primary screen of the Spectrum library (AID 1346200); conditions: malachite green pyrophosphate, A620, at 8 µM, active compounds read low;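 further: 100% = wells without compound and 0% = wells lacking enzyme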

Row | Structure (SMILES) | activity remaining
1 | CO[C@@H]1[C@@H](OC(N)=O)[C@@H](O)[C@H](Oc2ccc3c(O)c(NC(=O)c4ccc(O)c(CC=C(C)C)c4)c(=O)oc3c2C)OC1(C)C | 129% (inactive)
2 | COC(=O)C(O)c1ccccc1 (centres undefined) | 108% (inactive)
3 | CC(N)CCCC(C)(C)O (centres undefined) | 123% (inactive)
4 | COc1ccc([C@@H](C)C(=O)c2ccc(O)cc2O)cc1 | 118% (inactive)
5 | NC(N)=O | 91.3% (inactive)
6 | C=C1[C@H]2CC[C@@]3(C)[C@H](c4ccoc4)OC(=O)C[C@]13O[C@H]1C[C@H](O)C(C)(C)[C@H](CC(=O)OC)[C@]12C | 107% (inactive)
7 | CCCCCCCCCCCCCCCCOP(=O)([O-])OCC[N+](C)(C)C | 128% (inactive)
8 | COc1ccc(-c2cc(=O)c3c(OC(C)=O)cc(OC(C)=O)cc3o2)cc1 | 108% (inactive)
9 | CCCCC(=O)N(Cc1ccc(-c2ccccc2-c2nn[nH]n2)cc1)[C@H](C(=O)O)C(C)C | 121% (inactive)
10 | COc1cccc(OC)c1C(=O)N[C@@H]1C(=O)N2[C@@H]1SC(C)(C)[C@@H]2C(=O)O | 85.9% (inactive)
11 | CN[C@@H]1[C@@H](O[C@H]2O[C@H](CO)[C@@H](N)[C@H](O)[C@H]2O)O[C@H]2C[C@@H](N)[C@H](O[C@H]3[C@H](O)[C@@H](O)[C@H](N)C[C@@H]3N)O[C@@H]2[C@@H]1O | 124% (inactive)
12 | CC(=O)OCC(=O)[C@H]1CCC2C3CCC4=CC(=O)CC[C@]4(C)C3CC[C@@]21C (some centres undefined) | 111% (inactive)
13 | C[C@H]1OC(n2cc(F)c(=O)[nH]c2=O)C(O)[C@@H]1O (some centres undefined) | 121% (inactive)
14 | CC(C)[C@@H]1CC[C@@H](C)C[C@H]1O | 95.9% (inactive)
15 | COC1C=CC23c4cc5c(cc4CN(C[C@H]2O)[C@@H]3C1)OCO5 (some centres undefined) | 110% (inactive)
16 | COc1cc2ccc(=O)oc2c(O)c1O | 112% (inactive)
17 | COc1ccc(-c2coc3cc(O)ccc3c2=O)cc1 | 109% (inactive)
18 | C[C@H]1CC2C([C@@H](O)C[C@@]3(C)C2CC[C@]3(O)C(=O)CO)[C@@]2(C)C=CC(=O)C=C12 (some centres undefined) | 115% (inactive)
19 | CC(=O)Oc1cc2c(c(C)c1OC(C)=O)CC1OC13[C@@]2(C)CC[C@@]1(C)C2C[C@](C)(C(=O)O)CC[C@]2(C)CC[C@]31C (some centres undefined) | 101% (inactive)
20 | OCC(O)CN1CCN(c2ccccc2)CC1 (centres undefined) | 107% (inactive)
21 | COc1cc(O)c(C(=O)/C=C/c2ccccc2)c(OC)c1 | 119% (inactive)
22 | COc1ccc(-c2coc3c(OC)c(OC)cc(O)c3c2=O)cc1 | 105% (inactive)
23 | O=C1O[C@H](C(O)CO)C(O)=C1O (some centres undefined) | 92.2% (inactive)
24 | CCOc1nc2cccc(C(=O)OC(C)OC(=O)OC3CCCCC3)c2n1Cc1ccc(-c2ccccc2-c2nn[nH]n2)cc1 (centres undefined) | 104% (inactive)
